Rows were chosen to be rich in hits. Some 6.5% of all compounds tested hit in one or more screens of this group.
FMDV antiviral – High Throughput Screening for Foot and Mouth Disease Virus Antivirals. Potency, µM (titrated, usually from 57.9 µM), without a hit: at the highest dose activity change, negative = inhibition, most hits filed as inhibitors. 1.2% of 410,000 active. AID 1159524, 2015. FMDV antiviral cell-based qHTS; calls by dose curve; tested in HEK293T cells; further: read-out not given here; potency means the concentration at half of the fitted maximal effect; nearly all actives have a fitted effect of over 45% in size
Vaccinia Venus – qHTS for Stage-Specific Inhibitors of Vaccinia Orthopoxvirus: Venus Reporter Primary qHTS. Vaccinia virus Venus reporter expression, fluorescence. Potency, µM (highest dose often 36.5 µM), for the others: at the highest dose activity change, negative = inhibition, most hits filed as inhibitors. 0.46% of 330,000 active. AID 720580, 2013; calls by dose curve; tested in A549 cells; further: potency means the concentration at half of the fitted maximal effect; nearly all actives have a fitted effect of over 30% in size
MARV entry inh – qHTS for inhibitors of binding or entry into cells for Marburg Virus; 1.8% of 300,000 active; Potency, µM (top dose mostly 37.8 µM), without a hit: at the top dose activity change, negative = inhibition, hits mostly inhibitors; Marburg virus pseudotyped entry inhibition, cell reporter; calls by dose curve; tested in HEK293 cells; further: potency means the concentration at half of the fitted maximal effect
HCMV antiviral – qHTS Assay for inhibitors of the human cytomegalovirus (HCMV) | 4.5% of 410,000 active | HFF cells, HCMV-luciferase reporter, 72 h; stronger effect = lower value | activity change, negative = inhibition, % at 57.5 µM; in the data active means activity change below about -60%; inconclusive means no clear call, values can overlap the other calls; inactive means above about -39%
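HFF cells seeded 16 h at 37C, treated with compounds, infected with luciferase-reporter HCMV at MOI 1 PFU/cell; luciferase read at 72 h post infection, normalized to buffer-only and Salinomycin controls.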
VACV mCherry inh – qHTS for Stage-Specific Inhibitors of Vaccinia Orthopoxvirus: mCherry Reporter Primary qHTS | 0.63% of 310,000 active | Vaccinia virus mCherry reporter infection, fluorescence | AID 720579, 2013 | Potency, µM (top dose mostly 36.5 µM), for the others: at the highest dose activity change, negative = inhibition, usual class: inhibitors; calls by dose curve; tested in A549 cells; further: potency means the concentration at half of the fitted maximal effect; nearly all actives have a fitted effect of over 35% in size
Lassa entry inh – qHTS for Inhibitors of binding or entry into cells for Lassa Virus. Lassa virus pseudotype entry inhibition, cell reporter. Potency, µM (highest dose often 37.9 µM), inactives show at the highest dose activity change, negative = inhibition, usual class: inhibitors. 1.2% of 300,000 active; calls by dose curve; tested in HEK293 cells; further: potency means the concentration at half of the fitted maximal effect; nearly all actives have a fitted effect of over 50% in size
The depositor's hits bear a star; i = inactive; ? = inconclusive; . = no result shown; ! = repeats disagree; [ ] = dose if it differs, or a comment. On the % scale 0 is the no-effect control and ±100 the full control effect.

SMILES	FMDV antiviral	Vaccinia Venus	MARV entry inh	HCMV antiviral	VACV mCherry inh	Lassa entry inh
N=c1n(Cc2ccccc2)c2ccccc2n1CC(O)COc1ccc(Cl)cc1Cl (centres undefined)	35.5µM*	?	?	-101.4*	?	?
c1ccc2c(NCCc3c[nH]c4ccccc34)c3ccccc3nc2c1	?	8.91µM*	.	?	?	.
NC(=S)NNC(=O)COc1ccccc1O	-15.9%	.	.	-1.0	.	.
COc1ccc(C(C(=O)NC2CCCCC2)N(C(=O)CCl)c2ccc(OC)cc2)cc1 (centres undefined)	8.91µM*	-16.8%	-14.5%	.	i	-23.7%
N#C/C(=C\c1ccccc1[N+](=O)[O-])C(=O)NC1CCCCC1	35.5µM*	5.2%	?	82.7	-12.0%	?
Cc1ccccc1NC1=C/C(=N\S(=O)(=O)c2ccc(C(=O)O)cc2)c2ccccc2C1=O	?	?	8.91µM*	29.2	31.6µM*	?
CC(C)Oc1ccc(C(=O)N(Cc2ccc(N(C)C)cc2)C2CCS(=O)(=O)C2)cc1 (centres undefined)	-13.7%	-7.9%	-24.2%[46.1 µM]	5.6	-7.3%	1.3%[46.1 µM]
CCN(Cc1ccccc1)C(=O)CCS(=O)(=O)c1cc2c(cc1Cl)NC(=O)CO2	0.0%	-16.2%	.	-4.9	-12.0%	-7.6%[46.1 µM]
Cc1ccc(Cl)cc1N1CCN(C(=O)C2CCN(S(=O)(=O)c3cccnc3)CC2)CC1	15.8µM*	?	?	-30.3	?	?
COc1ccc(NC(=O)c2ccc(Cl)c(S(=O)(=O)N3CC(C)OC(C)C3)c2)cn1 (centres undefined)	?	.	.	-89.7*	.	.
Cc1ccc(S(=O)(=O)NCc2ccc(C(=O)N3CCN(Cc4ccccc4)CC3)cc2)cc1	.	?	?	-92.9*	-26.9%	?
O=[N+]([O-])c1cccc(-c2csc(N/N=C/c3cccc(O)c3)n2)c1	?	?	?	-35.4	?	7.94µM*
CCOC(=O)Cc1ccc(NC(=O)N2CC(CC)Oc3ccccc32)cc1 (centres undefined)	-19.8%	-0.8%	.	48.3	2.6%	-18.0%[46.1 µM]
Cc1cc(SCc2ccc(F)cc2)nc(=O)[nH]1	0.8%	.	.	-3.8	.	.
O=C(Nc1ccc(Cl)cc1Cl)C1=Cc2ccccc2OC1	-32.4%	-17.2%	?	68.8	-26.1%	12.6µM*
C=C(C)COc1ccc(-c2[nH]ncc2Oc2cccc(OC)c2)c(O)c1	23.2%	?	-29.5%	?	?	1.58µM*
COC(=O)c1ccccc1NC(=O)c1sc(N)nc1C	-8.2%	0.1%	-3.8%	-101.3*	.	-6.4%
C=CC[C@@H]1C=C[C@@H](Oc2ccc(OC)cc2)[C@H](CO)O1	.	.	-14.9%[14.2 µM]	.	.	.
Cc1cccc(OCC(=O)Nc2c3c(nn2C(C)(C)C)CS(=O)(=O)C3)c1	-3.5%	-3.3%	-0.8%[46.1 µM]	51.1	-6.2%	-16.8%[46.1 µM]
CC(=O)Nc1ccc(OS(=O)(=O)c2ccc(Cl)cc2)cc1	19.5%	-15.5%	-2.3%[46.1 µM]	-4.7	-5.8%	0.4%
CN1CCC(=NNC(=O)CN(c2cccc(Br)c2)S(C)(=O)=O)CC1	1.1%	-5.8%	13.4%	54.0	-6.2%	6.2%
COCCCNC(=S)N/N=C/c1ccccc1O	55.3%	.	.	-62.0*	.	.
COc1cc(CNCCc2ccccc2)cc(Br)c1OCC(=O)Nc1ccccc1C	-13.8%	.	20.6µM*	-30.4	.	3.3%
COCCNC(=S)N1CCc2cc(OC)c(OC)cc2C1COc1ccc(C(C)C)cc1 (centres undefined)	-25.9%	-23.8%	13µM*	55.9	-22.7%	?
Cc1cccc(Nc2nnc(SCC(=O)NC(=O)Nc3ccc4c(c3)OCCO4)s2)c1	-4.3%	-20.1%	?	-96.0*	i	?
SMILES	FMDV antiviral	Vaccinia Venus	MARV entry inh	HCMV antiviral	VACV mCherry inh	Lassa entry inh
COC(=O)C1=C(C)N(Cc2ccco2)C(=O)/C1=C\c1ccc([N+](=O)[O-])cc1	22.4µM*	10.4%	?	-15.9	-6.9%	?
O=C(NC1CCN(Cc2ccccc2)CC1)c1ccccc1	-16.3%	.	.	-8.5	.	.
Cc1coc2c1C(=O)C(=O)c1c-2ccc2c1CCCC2(C)C	-20.5%	11.2µM*!	.	?	10µM*!	.
Cc1cc2oc(=O)c3c(c2cc1OC(=O)c1ccco1)CCCC3	0.0%	-9.0%	?	-13.8	.	-22.7%
Cc1ccc(C)c(N(CC(=O)NC2CCCC2)C(=O)c2oc(C(C)(C)C)cc2C)c1	.	-14.7%	?	-67.5*	-9.3%	?
O=C(N/N=C/c1ccccc1C(=O)O)c1cc(-c2ccc3c4c(cccc24)CC3)n[nH]1	-6.8%	-2.1%	?	-61.2*	-25.3%	5.4%
Cc1cc(C)n(CCNS(=O)(=O)c2ccccc2)n1	7.9%	-3.1%	0.4%[46.1 µM]	10.3	i	-2.3%[46.1 µM]
COCCOC(=O)C1=C(C)NC(C)=C(C(=O)OC(C)C)[C@@H]1c1cccc([N+](=O)[O-])c1	-12.7%	.	?	.	.	.
CCOC(=O)C1(c2ccccc2)CCN(CCC(C#N)(c2ccccc2)c2ccccc2)CC1	?	-17.5%	.	-85.7*	-5.0%	.
COc1ccc(/C=C/C(O)=C2/C(=O)NC3(C)CC2c2ccccc2O3)c(OC)c1OC (centres undefined)	?	.	.	-65.2*	.	.
CC(=O)Nc1ccc(S(=O)(=O)Nc2cccc(-c3ccc(N4CCC(C)CC4)nn3)c2)cc1	?	-26.4%	.	47.4	-25.7%	11.2µM*
O=C(CNC(=O)c1ccc2c(c1)OCCO2)N=Nc1c(O)[nH]c2ccccc12	3.3%	0.0%[7.34 µM]	.	-10.2	6.2%[7.34 µM]	.
CSc1nc(N)nc2c1ncn2Cc1ccccc1	-13.5%	-2.0%	0.6%[46.1 µM]	37.8	-7.2%	0.0%[46.1 µM]
Cc1ccccc1N1CC(O)(c2cccs2)[N+]2=C1CCCC2 (centres undefined)	-4.2%	1.2%	-13.8%[46.1 µM]	-60.2*	-1.5%	-8.0%
NS(=O)(=O)c1cccc(NC(=O)c2cncc(Br)c2)c1	6.1%	.	.	-8.5	.	.
Cc1cccc2c(N)c3c(nc12)CCCC3 (tested in a mixture with another compound)	-18.2%	.	.	-32.9	.	.
CON(C)S(=O)(=O)c1cccc(C(=O)NC2CCSc3ccccc32)c1 (centres undefined)	18.2%	-9.3%	?	-74.0*	-5.2%	?
Cc1cc(S(=O)(=O)N2CCN(c3ccccc3F)CC2)ccc1-n1cnnn1	?	-28.1%	?	-77.2*	-28.1%	-1.7%
CC(NC(=O)c1ccccc1)C(=O)NNC(=O)c1ccccc1Cl (centres undefined)	-2.2%	.	.	-63.5*	.	.
CN(C)c1cccc(Nc2cc3[nH]c(-c4cccc(F)c4)cc3cn2)c1	.	.	.	-26.5	.	.
Cc1ccc(C(=O)Nc2cc(-c3cn4cccnc4n3)ccc2C)cc1C	-16.3%	-16.0%	.	20.1	-0.1%	?
COc1ccc(CCNc2nc(SCc3ccc(Cl)cc3)nc3ccccc23)cc1OC	-3.8%	-13.4%	.	-25.2	-11.5%	2.3%[46.1 µM]
COc1ccccc1N(C)S(=O)(=O)c1ccc(C(=O)NC2CCCCC2)cc1	?	-4.6%	-13.0%	?	-5.3%	10µM*

Assay outcomes (PubChem BioAssay)
